Tests used:
[1] = molecular target: T1, Aspartate--tRNA(Asp/Asn) ligase (Mycobacterium tuberculosis (strain ATCC 25618 / H37Rv)) (UniProt P9WFW3); test: Assay for Asp RNA synthetase-1 from Mycobacterium tuberculosis; type: functional; parameters: scale not given: direction of the effect not stated beside the values; details: 30 µM; note: in the data most compounds retested in dose-response had high values
T1 sequence (whole entry): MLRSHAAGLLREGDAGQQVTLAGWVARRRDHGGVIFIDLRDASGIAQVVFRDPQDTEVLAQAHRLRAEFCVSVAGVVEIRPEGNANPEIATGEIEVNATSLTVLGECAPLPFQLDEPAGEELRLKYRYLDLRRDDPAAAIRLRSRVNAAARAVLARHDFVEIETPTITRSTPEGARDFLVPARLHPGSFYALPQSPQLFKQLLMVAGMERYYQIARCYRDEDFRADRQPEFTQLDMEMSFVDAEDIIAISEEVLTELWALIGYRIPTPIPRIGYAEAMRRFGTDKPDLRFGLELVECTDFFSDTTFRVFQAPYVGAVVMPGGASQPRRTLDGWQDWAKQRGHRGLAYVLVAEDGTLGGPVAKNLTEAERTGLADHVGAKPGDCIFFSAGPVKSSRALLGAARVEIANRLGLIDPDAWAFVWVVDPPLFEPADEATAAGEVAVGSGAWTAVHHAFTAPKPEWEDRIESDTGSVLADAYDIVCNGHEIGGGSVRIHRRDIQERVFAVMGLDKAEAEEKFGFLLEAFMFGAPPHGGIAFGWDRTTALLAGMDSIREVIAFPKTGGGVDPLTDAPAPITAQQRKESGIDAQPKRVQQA

[2] = molecular target: Shiga toxin 2 (Escherichia coli O157:H7) (UniProt P09385+P09386); test: E. coli 0.157:H7 Shiga Toxin SOP - stx2 screening assay; type: functional; parameters: scale not given: direction of the effect not stated beside the values; details: 30 µM

| SMILES | Percent Effect [1] [%] | Percent Effect [2] [%] |
| --- | --- | --- |
| COc1ccc(CCNC(=O)NC2CCCC2)cc1OC | 2.58 | -10.6 |
| COc1ccc(CC(=O)N2CCCC2Cn2cccn2)cc1F (configuration not stated) | -0.871 | 15.1 |
| CCN(CC)CC1CN(CCc2ccccc2)Cc2nccn2C1 (configuration not stated) | -4.79 | 4.72 |
| CCN1CCN(CC(O)c2ccc(OC(F)(F)F)cc2)CC1 (configuration not stated) | 5.22 | -5.3 |
| COCC1CN(Cc2cc(C)on2)Cc2cn(C)nc21 (configuration not stated) | 1.83 | -2.41 |
| CS(=O)(=O)Cc1cccc(C(=O)NCC2Cc3ccccc3O2)c1 (configuration not stated) | 8.39 | -0.655 |
| Cc1cc(CC(=O)N(CC2CN(C)CCO2)c2nccs2)no1 (configuration not stated) | -0.67 | -18.7 |
| Cc1nc(C)n(CC2CCCN2Cc2cn3ccsc3n2)n1 (configuration not stated) | 1.75 | -76 |
| c1ccc(-c2nccc(CNCC3CCCN3c3cccnn3)n2)cc1 (configuration not stated) | 0.1 | 11.8 |
| CCCn1ncc2c(C(=O)Nc3cnn(CC)c3C)cc(C3CC3)nc21 | -1.49 | -0.924 |
| c1ccc(C[C@H]2[C@H](N3CCOCC3)CCN2Cc2cccnc2)cc1 | 2.33 | -7.76 |
| CCOc1ccc2[nH]c(=O)c(CN3CCC(O)CC3)cc2c1 | -6.3 | -8.86 |
| CC(=O)NCCC(=O)NCc1cccnc1-n1cnc2ccccc21 | -1.62 | -2.41 |
| C[C@H]1C[C@H]2CN(C(=O)c3ccncn3)CC[C@H]2O1 | -0.436 | -34.2 |
| O=C(CCNC(=O)c1ccoc1)NCc1ccccc1F | 1.27 | 11.5 |
| Cn1cc(C(=O)NC2CCN(Cc3ccn(C)c(=O)c3)CC2)cn1 | 1.68 | -28 |
| COCC1COCCC12CCN(CCc1ccccc1)CC2 (configuration not stated) | -6.15 | 2.07 |
| Cc1cc(C)c(CNC(=O)C2CCCN(c3cnccn3)C2)c(=O)[nH]1 (configuration not stated) | -0.345 | 30.7 |
| NC(=O)c1cc(C2CCCN(CCCOc3ccccc3)C2)n[nH]1 (configuration not stated) | -1.57 | -26 |
| Cc1ncsc1C(=O)N(C)Cc1ccncc1 | -4.5 | 27.3 |
| CC(C)CNC(=O)CN1C=Nc2ccccc2S1(=O)=O | 5.2 | 32.2 |
| Cc1nc(C)n(CC2CCCN2Cc2cn3c(C)cccc3n2)n1 (configuration not stated) | -5.04 | -2.35 |
| O=C(c1cccc(OC2CCCC2)c1)N1CCCC(n2cncn2)C1 (configuration not stated) | -0.0372 | 16.8 |
| CCOc1ccc(S(=O)(=O)NC(=O)CCC2CCCO2)cc1 (configuration not stated) | 2.17 | 23.1 |
| CN(C)C(=O)[C@@H]1CCO[C@@H]2CCN(Cc3ccccc3)C[C@@H]21 | 2.24 | -27 |
| O=C(CCNCC(F)(F)F)N1CCC(Nc2cccnn2)CC1 | 2.25 | -14.2 |

| SMILES | Percent Effect [1] [%] | Percent Effect [2] [%] |
| --- | --- | --- |
| O=C(c1ccsc1)N1CCCC(c2cc(C(F)(F)F)[nH]n2)C1 (configuration not stated) | 7.19 | 28 |
| O=C(C1=CCCC1)N1CCC[C@]2(C[C@@H](Oc3ncccc3F)CO2)C1 | 0.0684 | 7.81 |
| Cc1c(I)cccc1C(=O)NCC1(CO)CC1 | 0.747 | 0.906 |
| CCCn1nc2c(cc1=O)CN(CCCS(N)(=O)=O)CC2 | 18.8 | 7.35 |
| Cc1nc(COCc2cnc3n2CCN(C2CCC2)C3C)cs1 (configuration not stated) | -4.78 | -5.21 |
| CN1CCCc2cc(NC(=O)N3CCOC(C(N)=O)C3)ccc21 (configuration not stated) | -0.684 | -77.6 |
| Cc1nnc(N2CCC(CN(C)C(C)C)CC2)c(C#N)c1C | -0.173 | -25 |
| Cn1nc(COc2cccnc2)c2c1CCN(c1cnccn1)C2 | 10.9 | 7.98 |
| CS(=O)(=O)CC(=O)N1C[C@H]2CCC[C@@]2(COCc2ccccn2)C1 | 4.11 | -6.39 |
| COc1cc(C(C)=O)ccc1OCC(=O)N(C)Cc1cnn(C)c1 | -4.92 | 0.928 |
| COc1ccccc1CC(=O)NS(C)(=O)=O | -7.77 | 0.472 |
| Cc1cccc(CN2CCc3ncnc(N4CCOCC4)c3CC2)n1 | -3.01 | -8.89 |
| CCc1ccc(C(=O)NC2CCN(c3cnn(C)c3)C2=O)o1 (configuration not stated) | 3.57 | -7.19 |
| O=C1COC2(CCN(Cc3ccc(F)cc3)CC2)CN1 | 0.549 | 11.4 |
| CC(C)OCc1ncn2c1CN(Cc1cccs1)CCC2 | 8.33 | -0.247 |
| CCc1ccsc1C(=O)N1CCN(CC(O)CC)CC1 (configuration not stated) | 1.06 | -26.4 |
| Cc1cc(CNC(=O)N2CCN(c3ccccc3)CC2)no1 | 1.31 | -2.24 |
| CCN(Cc1ccc2c(c1)OCO2)C(=O)NC(C)Cn1cccn1 (configuration not stated) | -0.819 | -12.4 |
| Fc1ccc(CN2CC[C@H]3O[C@@H](COCC4CCOCC4)CC[C@H]32)cc1 | 0.838 | -14.5 |
| CC(=O)N1CC(=O)N(c2cnn(C)c2)CC12CCN(Cc1ccsc1)C2 (configuration not stated) | 4.83 | -25.5 |
| CC(C)c1nn(C)c(N2CCOCC2)c1CNC(C)c1cccs1 (configuration not stated) | -0.59 | 33.2 |
| N#Cc1ccnc(N2CCN(C(=O)Cc3ccc4c(c3)CCO4)CC2)c1 | 0.144 | 6.14 |
| OC(COc1ccc(F)cc1)CN1CCC(Cn2cccn2)CC1 (configuration not stated) | 1.46 | -35.3 |
| Cc1c(C)n(Cc2ccccn2)c2nc3c(c(N)c12)CCCC3 | -2.53 | -3.33 |
| CN1CCN(C(=O)Cc2cccc(F)c2)Cc2cccnc21 | -2.05 | -29.8 |
| CC(C)c1nc(CN2CCN(CC3CCCO3)CC2)cs1 (configuration not stated) | -0.404 | 12 |

| SMILES | Percent Effect [1] [%] | Percent Effect [2] [%] |
| --- | --- | --- |
| Cc1ccc(Cl)cc1N1CCC(CNC(=O)CCn2ccnc2)C1 (configuration not stated) | -2.41 | -19.4 |
| O=C(NCC1CCOCC1)[C@@H]1C[C@@H]2CCN(Cc3ccco3)C[C@H]2O1 | 0.32 | 4.1 |
| OCCn1cc(CN2CCN(CCOc3ccccc3)CC2)cn1 | 0.728 | 13.3 |
| Cc1ccc(CNC(c2ccccc2)c2nccn2C)cc1C (configuration not stated) | 1.11 | 14.8 |
| CCOc1ccccc1Nc1nc2c(C)nn(C)c2c(=O)n1C | 1.66 | -24.7 |
| O=C(N1CCCC1)N1CCO[C@H]2[C@@H](Oc3ccccn3)CC[C@@H]21 | -4.07 | -9.25 |
| CC(C)c1nc(CC(=O)Nc2nc(CN3CCCCCC3)cs2)cs1 | -0.836 | -37.6 |
| CC1CCN(Cc2cnc(S(=O)(=O)CC3CC3)n2CC2CCCO2)CC1 (configuration not stated) | -2.12 | -24.8 |
| c1ccc(-c2nc(CNC3CCc4ncnn4C3)co2)cc1 (configuration not stated) | -3.79 | -10.8 |
| c1cnc(-c2cnc(N3CCSCC3)nc2C2CC2)cn1 | 1.07 | 4.88 |
| COCCN1C[C@H]2CC[C@@]3(N=C(C)N(CC4CC4)C3=O)[C@H]2C1 | 4.94 | -12.7 |
| O=C(NCCCn1cncn1)N1CCCC(N2CCCC2)C1 (configuration not stated) | 3.5 | 0.153 |
| COc1cccc(CN2CCCC2c2c(C)nn(C)c2C)c1 (configuration not stated) | 2.17 | -4.12 |
| Cc1csc([C@@H]2C[C@@H]3CCN(Cc4cnn(C)c4)C[C@H]3O2)n1 | -2.71 | -29.9 |
| CCOc1ccc(N(CC(=O)c2ccccc2)C2=NCCCCC2)cc1 | 1.35 | -5.46 |
| Cc1cnn(CC2CCCCN2C(=O)c2cc(C(N)=O)cs2)c1 (configuration not stated) | -2.6 | 1.14 |
| CC(=O)N(C)c1nc(CN2CCOC(Cn3cc(C)cn3)C2)cs1 (configuration not stated) | -3.86 | -9.15 |
| CC(C)CCOCCNC(=O)Nc1cc(C(F)(F)F)c[nH]c1=O | 1.4 | 5.72 |
| COCCCN1CC2(CCCCN2C(=O)c2ccsc2)CC1=O (configuration not stated) | -3.53 | -5.69 |
| CCS(=O)(=O)N1CC[C@H](OC)[C@@H]1Cc1ccncc1 | -2.52 | -2.84 |
| CC(C)(C)NC(=O)CN1CCN(C(=O)Nc2ccc(F)cc2F)CC1 | -2.94 | -44.1 |
| COc1ccccc1OCc1cc(C(=O)N2CCN[C@H](C)C2)n[nH]1 | 0.167 | -31.9 |
| Cc1cccc(CN2CC3(CCNCC3)OCC2=O)n1 | 5.56 | 5.99 |
| Cc1ccc(Nc2nccc(C3CCCN(CC(=O)N(C)C)C3)n2)nc1 (configuration not stated) | -2.93 | -28.3 |
| CNS(=O)(=O)c1cc(C(=O)NC2CCOc3ccccc32)cc(C)c1C (configuration not stated) | -2.19 | 3.19 |
| O=C(CSC1CCc2ccccc2NC1=O)NCCO (configuration not stated) | 0.805 | -11.3 |

| SMILES | Percent Effect [1] [%] | Percent Effect [2] [%] |
| --- | --- | --- |
| Cc1ccc(NC2CCN(C(=O)CN(C)C3CC3)CC2)nn1 | -0.538 | -2.23 |
| O=C(CCCOc1ccc(F)cc1)N1CCCC(n2cccn2)C1 (configuration not stated) | -0.115 | 7.54 |
| O=S(=O)(Nc1cnn(C2CCOCC2)c1)c1c(F)cccc1F | 2.52 | 1.54 |
| COCCNS(=O)(=O)c1ccc2c(c1)CCN(C(=O)c1cncn1C)C2 | 0.891 | -23.1 |
| O=C(Cn1ccnc1)N1C[C@@H]2CC[C@H](Oc3ccccc3Cl)[C@@H]2C1 | -0.551 | 13.9 |
| Cn1ccc(CN2CCC(NC(=O)NC3CCCCC3)CC2)cc1=O | -0.833 | -11.2 |
| COCCN(Cc1ccc(F)cc1Cl)C(=O)c1ccc(=O)[nH]n1 | -1.92 | 2.84 |
| O=C(CN1CCCC1Cn1cncn1)Nc1cccnc1 (configuration not stated) | 1.28 | 9.88 |
| CCN(CC)c1ccc(C(=O)N(C)Cc2c(C)noc2C)cn1 | 3.51 | 32.5 |
| CCN1CCN(C2CCN(Cc3ncc(C(C)(C)C)o3)CC2)C1=O | -3.69 | 6.2 |
| CNc1cncc(C2CCCN2Cc2ccccn2)n1 (configuration not stated) | -3.38 | -10.2 |
| Cc1ccc(C)c(-c2csc(N)c2C#N)c1 | 2.35 | 4.18 |
| Cc1ccc(S(=O)(=O)N2C[C@H]3C[C@H](NC(=O)c4ccn(C)n4)[C@H]3C2)cc1 | 1.35 | -2.81 |
| Cc1noc(Cl)c1CCC(=O)N1CCC(CC(N)=O)CC1 | 0.618 | 17.9 |
| CCN1CC(C(=O)N2CCC(Oc3ccccc3C)CC2)CC1=O (configuration not stated) | -1.25 | -32.1 |
| CNC(=O)[C@H]1C[C@H]2OCC[C@H]2N(Cc2ccc(C)o2)C1 | -1.06 | -4.41 |
| COc1ccc(C)cc1CNCc1ccc(-n2nc(C)cc2C)nc1 | -2.68 | 26.6 |
| CC(C)(C)c1nnc(CN2CCCC(c3cc(C(N)=O)[nH]n3)C2)o1 (configuration not stated) | -0.781 | 19.9 |
| Cn1cnc2c1CCN(Cc1ccc(C(=O)N3CCCC3)cc1)C2 | 0.745 | -74.8 |
| CC(C)N(C)C(=O)CN1CCCC(c2ccc(C(=O)O)cc2)C1 (configuration not stated) | -0.982 | 5.69 |
| CCc1c(C(=O)NCC2CCS(=O)(=O)C2)cnn1-c1ccc(C)cc1 (configuration not stated) | -1.8 | -0.796 |
| O=C(Cc1ccc2c(c1)OCO2)N1CCN(c2cnccn2)CC1 | -3.06 | 19 |
| CSc1ccc(C(CN)N2CCc3sccc3C2)cc1 (configuration not stated) | -1.53 | -31.4 |
